G9a inh = blocks human histone lysine methyltransferase G9a; Potency, µM (series often up to 102 µM), most hits filed as inhibitors; Q96KQ7; 8.8% of 350,000 active; G9a H3K9 monomethylation, AlphaScreen, 2 h; further: nearly all actives have a fitted effect of over 75% in size
Target sequence (Q96KQ7 913-1193 limits assumed): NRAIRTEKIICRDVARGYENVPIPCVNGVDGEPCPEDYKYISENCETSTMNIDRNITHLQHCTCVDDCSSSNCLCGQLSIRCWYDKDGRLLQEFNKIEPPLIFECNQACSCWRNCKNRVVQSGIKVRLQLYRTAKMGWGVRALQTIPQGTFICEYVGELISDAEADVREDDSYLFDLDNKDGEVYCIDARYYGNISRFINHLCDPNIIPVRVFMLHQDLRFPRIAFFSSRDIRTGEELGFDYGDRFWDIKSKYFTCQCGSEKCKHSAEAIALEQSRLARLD
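Chemiluminescent proximity detection of H3K9 monomethylation, read after 10 min bead incubation in the dark. Reaction: 20 nM G9a, 500 nM biotin-H3K9 peptide, 20 uM SAM cofactor, 2 h, room temperature, following 15 min enzyme-compound preincubation.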
CtBP-E1A blk = CtBP/E1A binding inhibition. AlphaScreen GST-E1A/His-CtBP binding, 1536-well; active compounds read low. 0.49% of 340,000 active. AID 651724. activity change, % (no concentration beside the values); in the data active means activity change below about -65%; inconclusive means mostly about -30% to -63%
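AlphaScreen with 125 nM GST-E1A and 125 nM His-CtBP (5X stocks) in Tris pH 8.0, 300 mM NaCl, BSA, Tween 20, TCEP. Compounds preincubated 2 h at 37 deg C, then glutathione donor/nickel acceptor beads added for 1 h at 37 deg C in dark.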
BAZ2B block = blocks human BAZ2B. AlphaScreen BAZ2B-H3K14Ac peptide displacement. 4.4% of 360,000 active. Potency, µM (doses to about 114 µM), usual class: inhibitors. Q9UIF8; further: nearly all actives have a fitted effect of over 60% in size
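In this displacement format the biotinylated H3(5-23) peptide acetylated at Lys14 serves as ligand at 50 nM, with BAZ2B at 50 nM in PBS pH 7.4 containing 0.01% Tween-20. Donor and acceptor beads are 10 ug/mL final.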
JMJD2A Tudor = JMJD2A Tudor domain (human) inhibition. Potency, µM (top dose mostly 114 µM), most hits filed as inhibitors. O75164. AlphaScreen JMJD2A-Tudor / H3K4me3 peptide binding. 4.4% of 390,000 active; further: nearly all actives have a fitted effect of over 50% in size
Six1-Eya2 blk = blocks human Six1 binding to Eya2; Q15475+O00167; AlphaScreen GST-Six1/His-Eya2 binding, biochemical; active compounds read low; activity change, % (no concentration beside the values); 0.56% of 360,000 active; AID 651725; in the data active means activity change below about -65%; inconclusive means mostly about -30% to -63%
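AlphaScreen with GST-Six1 and His-Eya2 (5X mix: 250 nM and 500 nM), glutathione donor and nickel acceptor beads; buffer 50 mM Tris pH 8.0, 300 mM NaCl, 1 mM TCEP; 1 h at 37 C in the dark.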
HP1b binding inh = blocks HP1-beta chromodomain binding to methylated histone tails. P83916. AlphaScreen HP1-beta / biotin-H3K9me3 peptide binding. 0.56% of 390,000 active. Potency, µM (doses to about 114 µM), hits mostly inhibitors; further: nearly all actives have a fitted effect of over 70% in size
Target sequence (P83916 whole entry, looked up): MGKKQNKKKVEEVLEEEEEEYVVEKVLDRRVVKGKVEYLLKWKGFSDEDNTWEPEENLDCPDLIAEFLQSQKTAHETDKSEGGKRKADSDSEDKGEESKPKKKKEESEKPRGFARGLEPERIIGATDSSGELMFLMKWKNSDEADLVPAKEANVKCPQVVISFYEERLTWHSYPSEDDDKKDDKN
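AlphaScreen: HP1-beta (50 nM) preformed 30 min with biotin-H3(1-18)K9me3 peptide (50 nM) in PBS pH 7.4, 0.01% Tween-20. Compound added for 30 min at RT, then streptavidin donor/nickel chelate acceptor beads (10 ug/mL) for 30 min.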
Numbers stand for hits; - = inactive; ? = inconclusive; . = no result given; [ ] = remark or other dose. In the library only some 10% were active in any assay of this set; here they are far more common. Unless noted, the call rests on the fitted dose curve; in most records, active means well fitted inhibition curve with a large enough effect; inconclusive means small, poorly fitted or top-dose-only effect; inactive means no such curve, though single readings can be large or run the other way.

SMILES	G9a inh	CtBP-E1A blk	BAZ2B block	JMJD2A Tudor	Six1-Eya2 blk	HP1b binding inh
O=C(NCc1ccccc1)c1sc(=S)n2c1[nH]c(=O)c1ccccc12	28µM	-	45µM	?	-	-
Nc1nc2c(ncn2-c2ccccc2)c(=O)[nH]1	.	-73	.	-	?	-
Cc1cc2c(c(=O)o1)C1O[C@](CCCCN3C(=O)c4ccccc4C3=O)(Cc3cc(C#N)ccc31)O2	.	.	-[22.9 µM]	.	.	.
COc1ccc(N2C(=O)/C(=C/c3cccs3)NC2=S)cc1	1.8µM	-	?	79µM	-	?
Cc1ccc(C(=O)C2=C(O)C(=O)N(c3ncccn3)C2c2ccc(F)cc2)o1 (stereo not drawn)	?	-	?	-	-	-
COc1cc(Cl)c(NS(=O)(=O)c2ccc(-c3coc(C)n3)cc2)c(OC)c1	-	.	-	-	.	-
O=C(Cc1cccs1)NNC(=S)NCc1ccco1	50.1µM	-	-	-	-	-
Cc1ccc(C)c(N2CCN(c3ccc([N+](=O)[O-])cn3)CC2)c1	-	-	-	-	-	-
O=C(O)c1ccccc1NS(=O)(=O)c1cccc(-n2sc3ccccc3c2=O)c1	1.3µM	-	4µM	1.4µM	-	-
CC1CCN(c2ccc(NC(=O)C3CCCN3S(=O)(=O)c3ccc(F)cc3)cc2)CC1 (stereo not drawn)	10µM	-	45µM	40µM	?	?
Cc1[nH]n(-c2ccccc2)c(=O)c1/C=N/N(c1ccccc1)c1ccccc1	-[0.501 µM]	-	?	39.8µM	-	?
O=C(N/N=C1/CCS(=O)(=O)c2ccc(F)cc21)c1cccnc1	-[12.7 µM]	-	-	-	-	-
O=C(COC(=O)c1cccs1)Nc1nc(-c2ccccc2)cs1	40µM	-	-	-	-	-
CC(C)c1ccccc1NC(=O)Nc1nc(C(N)Cc2ccc(C(F)(F)F)cc2)cs1 (stereo not drawn)	.	-	.	.	-	.
S=c1[nH]nc(-c2ccc(Cl)cc2)n1-c1cccnc1	10µM	.	-	8.91µM	-	-
Cc1cc2cc(C)c(SCC(=O)NCc3ccco3)nc2cc1C	-	-	?	-	-	-
COC(=O)[C@@]1(Cc2ccc(F)cc2)[C@H]2c3cc(C(=O)N(C)C)n(Cc4ccccc4)c3C[C@H]2CN1C(=O)c1ccccc1	?	-	?	?	-	-
O=C(CSc1ccccc1C(=O)O)c1ccc([N+](=O)[O-])cc1	20µM	.	?	20µM	-	?
CCS(=O)(=O)N1CC(=O)N(c2cccc(C)c2C)C(C)(C(=O)NC2CCCCCC2)C1 (stereo not drawn)	-	.	-	-	.	-
c1coc(Cn2c(SCc3nc4ccccc4[nH]3)nnc2-c2cccs2)c1	50.1µM	-	-	-	-	-
CCOc1ccccc1CNCCNCC(C)O (stereo not drawn)	?	-	-	-	-	-
COc1ccc2c(c1)O[C@H](c1ccc3c(c1)OCO3)[C@@H](OC(=O)Nc1cc(OC)c(OC)c(OC)c1)C2=O	50µM	.	?	.	.	.
COc1cc(SSc2cc(OC)cc([N+](=O)[O-])c2N)c(N)c([N+](=O)[O-])c1	0.45µM	.	8.9µM	1.4µM	-	?
Cc1nc2nc(C)n(CCN3CCOCC3)c(=O)c2c(-c2cccc([N+](=O)[O-])c2)c1C(=O)CCCCCCCCCCN1CCC(c2ccccc2)(c2ccccc2)CC1	.	?	.	25µM	?	40µM
COc1ccc(C2Nc3ccccc3C(=O)N2CCc2ccccc2)cc1COc1ccc(NC(C)=O)cc1 (stereo not drawn)	.	.	.	-	.	.
SMILES	G9a inh	CtBP-E1A blk	BAZ2B block	JMJD2A Tudor	Six1-Eya2 blk	HP1b binding inh
O=C(NC(=Nc1nc2ccccc2o1)NC(=O)c1ccccc1)c1ccccc1	-	-	-	-	-	-
O=C(O)CCN1C(=O)/C(=C\c2ccc(OCc3ccccc3)c(OCc3ccccc3)c2)SC1=S	25µM	-	45µM	45µM	-	?
O=C(O)c1ccc2c(c1)C(=O)N([C@H](Cc1ccc(O)c(O)c1)C(=O)O)C2=O	2µM	.	?	89µM	.	.
COc1ccc(S(=O)(=O)c2c(O)c3ccc(C(=O)Nc4ccccc4Cl)cc3[nH]c2=O)cc1	-	-	-	?	-	-
Oc1ccccc1CNCCCN1CCOCC1	8.9µM	-	?	4.5µM	-	-
Cc1cccc(C(=O)Nc2onc(C)c2C#N)c1	.	-	?	89µM	-	-
Cc1ccc(S(=O)(=O)N2CCCCC2C(=O)Nc2ccc(N(C)C)cc2)cc1 (stereo not drawn)	.	-	.	50µM	?	?
NCCCCNc1ncnc2ccc(-c3ccc4c(c3)OCO4)cc12	.	.	.	-	.	.
CCC1(CC)NC(=O)N(CC(=O)N2N=C(c3ccc(Cl)cc3)CC2c2ccco2)C1=O (stereo not drawn)	56.2µM	-	?	?	-	-
Cc1ccc(C(=O)CNc2ccccc2C)cc1	?	-	-	-	-	-
O=C(Cc1ccccc1)n1nc(-c2ccco2)nc1SCc1ccccc1	-[12.7 µM]	-	-	89µM	-	-
COc1ccccc1S(=O)(=O)Cc1ccc(C(=O)N2CCN(c3cc(Cl)ccc3C)CC2)o1	-	.	-	-	.	-
COc1cc(OC)c(C(=O)C=Cc2ccc(OC)c(OC)c2)c(OC)c1	.	-	.	-	-	-
COc1cc(/C=C2/SC(=S)N(Cc3ccccc3)C2=O)ccc1OS(C)(=O)=O	12.6µM	-	?	?	-	-
Cc1c(C(=O)N(C)C)sc2c1c(=O)n(-c1ccc(Cl)c(Cl)c1)c(=O)n2CC(=O)Nc1cccc(C(F)(F)F)c1	-	.	-	-	.	-
Cc1ccc(C)c2[nH]c(=O)c(C(c3nnnn3Cc3ccco3)N3CCc4ccccc4C3)cc12 (stereo not drawn)	32µM	-	-	-	-	-
COc1ccc(-c2ccc(NS(=O)(=O)c3cccc(Cl)c3)cc2)nn1	-	.	-	-	.	-
CCCOc1ccc(C(=O)Nc2ccc3oc(-c4ccc5ccccc5c4)nc3c2)cc1	-	.	-	-	.	-
COc1ccc(N2CC(C(=O)Nc3nnc(SCC(=O)NCc4ccco4)s3)CC2=O)cc1 (stereo not drawn)	45µM	-	50µM	?	-	-
CCOC(=O)c1sc2nc(CSc3nc4ccccc4n3CC)[nH]c(=O)c2c1C	-	-	-	-	-	-
Cc1cc(C(=O)CSC(C)c2nc3ccccc3c(=O)[nH]2)c(C)n1C (stereo not drawn)	50.1µM	-	-	-	-	-
CC1Cn2cc(C(=O)Nc3ccccc3C(F)(F)F)c(=O)c3c(Cl)ccc(c32)O1 (stereo not drawn)	-[12.7 µM]	.	-	-	.	-
CCCN(CCC)C(=O)Cn1c(=O)n(-c2cccc(OC)c2)c(=O)c2c(C)c(C(=O)N(C)C)sc21	-	.	-	-	.	-
N#CC(c1ccccn1)c1ncc(C(F)(F)F)cc1Cl (stereo not drawn)	-[12.7 µM]	-	-	-	-	-
Cc1[nH]c2ccccc2c1/C=N/Nc1ccccn1	?	.	35µM	.	.	.
SMILES	G9a inh	CtBP-E1A blk	BAZ2B block	JMJD2A Tudor	Six1-Eya2 blk	HP1b binding inh
N=c1sccn1CC(=O)N1N=C(c2ccc(Cl)cc2)CC1c1ccco1 (stereo not drawn)	-	-	79.4µM	-	-	-
CCOC(=O)c1[nH]c2cc(OC)c(OC)cc2c1N	3.2µM	-	-	56µM	-	-
COc1ccc(OC)c(NC(=O)C(OC(=O)CNC(=O)c2ccccc2)c2ccccc2)c1 (stereo not drawn)	.	.	.	-	.	.
CC(C)(C)n1nnnc1C(c1cccnc1)N1CCN(c2cccc(C(F)(F)F)c2)CC1 (stereo not drawn)	?	-	?	-	-	-
Cc1cccc(Nc2ncnc3c2cnn3Cc2ccccc2)c1	50µM	.	?	?	-	-
O=C(c1ccccc1)N1CCCC(C(=O)N2CCCCC2)C1 (stereo not drawn)	-	.	-	-	-	-

Source: PubChem BioAssay
